Records with an inconclusive call do not appear. The source made the active and inactive calls. The calls were made as follows: active = hit-call score of the fitted dose curve at least 0.9, where 1 is the maximum; inconclusive = response in the unintended direction; inactive = score below 0.9.

The subject of the experiment is Sodium/Iodide Symporter (NIS), SLC5A5 (gene 6528). As to the kind of experiment: CPHEA_Stoker_NIS_Inhibition_RAIU: CPHEA's Radioactive Iodide Uptake (RAIU) Assay for Sodium/Iodide Symporter (NIS) Inhibition, Stoker and Laws Labs (AID 2283841). Here is the method: CPHEA_Stoker_NIS is a cell-based, single-readout assay that uses hNIS-HEK293T-EPA, a novel human kidney cell line expressing human NIS, with measurements taken at 2 hours after chemical dosing in a 96-well plate. This radioactive iodide uptake (RAIU) assay is used to identify inhibitors of NIS-mediated iodide uptake. A parallel cytoxicity assay (Cell Titer Glo, Promega) was also run in the same cell line.CPHEA_Stoker_NIS_Inhibition_RAIU is one of 2 assay components measured from the CPHEA_Stoker_NIS assay. It is designed to make measurements of radioactive substrate uptake to understand transporter function, as detected with 125-i signals by MicroBeta radioactivity plate reader technology.Data from the assay component CPHEA_Stoker_NIS_Inhibition_RAIU was analyzed at the endpoint, CPHEA_Stoker_NIS_Inhibition_RAIU, in the positive analysis fitting direction relative to DMSO as the negative control and baseline of activity. Measures of radioactive substrate uptake for loss-of-signal activity can be used to understand the effects on transporter function at the pathway level as they relate to the sodium-iodide symporter, gene SLC5A5. To generalize the intended target to other relatable targets, this assay endpoint is annotated to the transporter intended target family, where the subfamily is sodium-iodide symporter (NIS).
hNIS-HEK293T-EPA cells were seeded with a MultiFlo FX dispenser (BioTek, Winooski, VT) into ScintiPlate-96 microplates (Perkin Elmer, Waltham, MA) at a density of 4.0x10^4 cells per well in 200uL growth media and incubated for 40 hours before experimentation. On day of the assay, carrier-free 125I (Perkin-Elmer, Waltham, MA; specific activity: 17.4Ci/mg) was diluted with Hanks' balanced salt solution (Sigma, St. Louis, MO) supplemented with 10mM HEPES (uptake buffer; pH 7.4) at 5uCi/mL (288pg 125I/mL uptake buffer; 2.30nM). The assay was initiated by washing cells twice with 200uL uptake buffer using a 96-well Tecan HydroSpeed plate washer (Tecan, Mannedorf, Switzerland). Uptake buffer (59.7uL) was then added back to each well. Chemical samples (350nL at 200X) were administered using the HDR tool as previously described to achieve a 1X chemical/0.5% final DMSO concentration with subsequent addition of 10uL of 125I dilution (final [125I]: 329pM; 2.88pg/well) for a final reaction volume of 70uL/well. Cells were incubated at room temperature for 2 hours and then washed twice with 200uL ice cold uptake buffer. All uptake buffer was aspirated from wells, plates were sealed, and read on a MicroBeta2 plate reader (Perkin Elmer, Waltham, MA) using a detection protocol to measure CPM corresponding to intracellular 125I concentration. Each chemical concentration (0.001, 0.01, 0.1, 1.0, 10, and 100uM) was assayed in triplicate with three independent biological replicate plates (3 sequential cell passages). Additionally, a concentration response of NaClO4 (0.001, 0.01, 0.1, 1.0, 10, and 100uM) served as a positive control inhibition curve on each RAIU assay plate. DMSO control wells were assayed on each plate as a measure of maximum iodide uptake for normalization and determination of intra- and inter-assay variation. (Toxicol In Vitro, 2017, 40:66-78).
As for `COC(=O)C(F)(F)C(F)(F)OC(F)(C(F)(F)F)C(F)(F)OC(F)=C(F)F` (configuration not stated), the result was inactive.
`CC(C)(C)c1ccc(O)cc1`: the outcome was inactive.
The same measure, in the same setting: in the case of `O=NN1CCCC1` it was “inactive”; in that of `OCC(F)(F)OC(F)(F)C(F)(F)OC(F)(F)C(F)(F)OC(F)(F)F`, “inactive”.
Still for that read-out and setting: with `CCOP(=S)(Oc1ccc([N+](=O)[O-])cc1)c1ccccc1` (configuration not stated) the entry was “inactive”.
Consider `O=P(Oc1ccccc1)(Oc1ccccc1)Oc1ccccc1`, for which the AC50 – broadly, the concentration giving half of the maximal activity seen – is 50 µM (active).
For `CCCCc1ccc(O)cc1`, the result was inactive.
The same measure, in the same setting: with `CCOP(=S)(OCC)SCSCC` the entry was “inactive”.
As for `OCC(F)(F)OC(F)(F)C(F)(F)OC(F)(F)C(F)(F)OC(F)(F)CO`, the outcome was inactive.
As for `CC(C)(C)N(NC(=O)c1ccc(Cl)cc1)C(=O)c1ccccc1`, the outcome was inactive.
Regarding `CO/N=C(/C(=O)OC)c1ccccc1COc1ccccc1C`, the AC50 is 7.83 µM (active).
For the compound `O=P(OCC(Br)CBr)(OCC(Br)CBr)OCC(Br)CBr` (configuration not stated), the outcome was inactive.
As for `CCCCC(CC)COP(=O)(Oc1ccccc1)Oc1ccccc1` (configuration not stated), the outcome was inactive.
The same measure, in the same setting: with `O=S(=O)(F)C(F)(F)C(F)(F)C(F)(F)C(F)(F)C(F)(F)C(F)(F)C(F)(F)C(F)(F)F` the entry was “inactive”.
Turning to `O=c1ssc(Cl)c1Cl`, the AC50 was 9.92 µM (active).
Take `c1ccc2c(c1)sc1ccccc12`: the outcome was inactive.
As to `ClC1=C(Cl)C2(Cl)C3C(Cl)C(Cl)CC3C1(Cl)C2(Cl)Cl` (configuration not stated), the result was inactive.
